High-throughput results as filed in PubChem.
Sampled rows, rich in hits. Any-hit rate of the full collection: about 2.9%.
PAFAH1B2 FP inh – inhibitors of human PAFAH1B2; 340,000 tested, 1.2% active; recombinant PAFAH1B2, FP-rhodamine activity probe, fluorescence polarization; AID 492953; inhibition, % at 3.39 µM;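 active = inhibition above the mean of all tested compounds plus 3 SD, cut at about 24% in these data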
Target sequence (P68402 whole entry, looked up): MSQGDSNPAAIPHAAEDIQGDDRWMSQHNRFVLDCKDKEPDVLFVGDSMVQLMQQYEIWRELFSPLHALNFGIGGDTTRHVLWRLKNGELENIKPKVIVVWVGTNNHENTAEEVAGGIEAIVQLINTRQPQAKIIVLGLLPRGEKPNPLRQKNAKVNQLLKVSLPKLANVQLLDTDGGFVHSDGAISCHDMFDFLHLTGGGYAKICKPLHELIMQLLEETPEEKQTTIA
Fam108B inh – blocks mouse Fam108B hydrolase in RBBP9 counter-screen. recombinant Fam108B, FP-Rh probe fluorescence polarization. inhibition, % at 9.51 µM. 300,000 tested, 0.33% active. AID 1947;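 active = inhibition above the screen mean inhibition plus 3 SD, computed separately per campaign, cut at about 18% in these data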;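 note: inhibitors lower polarization as less probe binds the enzyme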
PAFAH2 inh – PAFAH2 (human) inhibition. inhibition, % at 3.39 µM. AID 492956. recombinant PAFAH2, FP-rhodamine activity probe, fluorescence polarization. 340,000 tested, 0.99% active;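 active = inhibition above the mean over all tested compounds plus 3 SD, cut at about 30% in these data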;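 note: inhibitors block probe labeling of enzyme so polarization drops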
PAFAH1B3 inh – inhibitors of human PAFAH1B3 | Q15102 | recombinant PAFAH1B3, FP-rhodamine probe, fluorescence polarization | inhibition, % at 3.39 µM | 340,000 tested, 0.28% active | AID 492972;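 active = inhibition above the screen-wide average of all tested compounds plus 3 SD, cut at about 25% in these data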
Target sequence (Q15102 whole entry, looked up): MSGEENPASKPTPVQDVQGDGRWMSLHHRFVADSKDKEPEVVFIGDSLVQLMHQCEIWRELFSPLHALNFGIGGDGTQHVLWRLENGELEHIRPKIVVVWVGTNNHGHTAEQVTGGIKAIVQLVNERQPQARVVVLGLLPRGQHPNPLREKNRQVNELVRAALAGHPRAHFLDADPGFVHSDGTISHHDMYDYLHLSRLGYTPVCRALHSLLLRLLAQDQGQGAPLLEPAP
pPAFAH FP inh – pPAFAH (human) enzyme inhibition. Q13093. recombinant pPAFAH, FP-rhodamine probe fluorescence polarization. inhibition, % at 3.39 µM. 330,000 tested, 1.5% active. AID 463082;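 active = inhibition above the mean inhibition across the screen plus 3 SD, cut at about 25% in these data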;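 note: inhibitors block binding of the rhodamine activity-based probe so polarization drops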
PME-1 primary – blocks human protein phosphatase methylesterase 1 | Q9Y570 | recombinant PME-1, FP-Rh probe fluorescence polarization | inhibition, % at 5.9 µM | 320,000 tested, 0.53% active | AID 2130;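 active = inhibition above the campaign mean of all compounds plus 3 SD, cut at about 26% in these data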;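 note: competitive labeling of PME-1 active site by serine hydrolase directed probe; inhibitors block probe labeling so polarization falls and inhibition rises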
Fam108b confirm – confirmation of mouse Fam108b serine hydrolase inhibitors; shares compounds with Fam108B inh; recombinant Fam108b, FP-Rh probe fluorescence polarization; inhibition, % at 9.51 µM; 930 tested, 44% active; AID 1978;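 active = inhibition above a limit from the primary screen, the mean over all compounds plus 3 SD, cut at about 19% in these data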;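 note: inhibitors free the probe so polarization falls as inhibition rises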
Fam108b inh – inhibits mouse Fam108b in gel-based ABPP. recombinant Fam108b, fluorophosphonate probe. shares compounds with Fam108B inh. 260 tested, 44% active. inhibition, % at 20 µM; in the data active = inhibition above about 40%
A number is an active result; – = inactive; · = no result given.

SMILES	PAFAH1B2 FP inh	Fam108B inh	PAFAH2 inh	PAFAH1B3 inh	pPAFAH FP inh	PME-1 primary	Fam108b confirm	others
COc1ccc(/C=N/Nc2nc(C)cc(-c3ccccc3)n2)c(OC)c1	–	–	–	–	–	–	·
CCc1cc2c3c(c(=O)oc2cc1OCC(=O)OC)CCCC3	–	–	–	–	–	–	·
CC(C(=O)N1CCOCC1)(c1ccccc1)c1ccccc1	–	–	–	–	–	–	·
CCOc1ccc2[nH]c(C(=O)N/N=C/c3ccccc3OC)cc2c1	–	21	–	–	–	–	–
COc1ccccc1NC(=O)c1cccc(N2C(=O)C3C4C=CC(C4)C3C2=O)c1 (stereo unspecified)	–	–	–	–	–	–	·
Cc1cccc(NC(=O)/C(C#N)=C/c2ccc(F)cc2)n1	–	38	–	–	–	–	–
O=C(Nc1cccc(-c2csc(Nc3ccccc3)n2)c1)c1cc([N+](=O)[O-])cc(C(F)(F)F)c1	28	37	–	27	30	31	21
Cc1ccc(NC(=O)Nc2cccs2)cc1	–	–	–	–	–	–	·
COC(=O)c1ccc(NN=Nc2ccc(C)cc2)cc1	–	–	–	–	–	–	·
O=C(Cc1cccc2ccccc12)Nc1nc(-c2cccc([N+](=O)[O-])c2)cs1	–	20	–	–	–	–	–
CC(CCc1ccccc1)NC(=O)COC(=O)c1cccc2ccccc12 (stereo unspecified)	–	–	–	–	–	–	·
CC1=CC(=O)c2c(O)ccc(O)c2C1=O	·	71.1	·	·	69.5	–	42.6	Fam108b inh=65.0
CCOC(=O)C1=C(C)C/C(=N\NC(=O)c2ccccc2O)CC1	–	–	–	–	–	–	·
COc1cc2cc(C(=O)NN=Cc3ccccc3Cl)[nH]c2cc1OC	·	·	·	·	·	·	·	Fam108b inh=50
O=C(Nc1c[nH]c(=O)[nH]c1=O)c1cccc([N+](=O)[O-])c1	–	·	–	–	·	·	·
O=c1oc(-c2ccccc2Cl)nc2ccsc12	–	34	–	–	–	–	32	Fam108b inh=85
COc1ccc2[nH]c3c(N4CCc5ccccc5C4)ncnc3c2c1	–	19	–	–	33	30	–
CCOc1cc(C2Nc3cccc4cccc(c34)N2)ccc1O	27	63	41	40	–	–	24
COc1cc(/C=N/n2c(-c3ccc4c(c3)NC(=O)CO4)csc2=Nc2cccc(C)c2)ccc1O	–	21	–	–	34	–	–
O=C(O)c1cc(N/N=C/c2c(O)ccc3ccccc23)ccc1Cl	–	19	–	–	–	31	19
Cn1c(C(C#N)C2=C(Cl)C(=O)N(c3ccccc3)C2=O)nc2ccccc21 (stereo unspecified)	·	25	·	·	–	–	–
Cc1oc(C)c2c(=O)ccc3c(c12)OC(N)=C(C#N)C3c1ccccc1 (stereo unspecified)	–	–	–	–	–	–	·
COc1ccc(C(=O)OCc2cc(C)ccc2C)cc1S(=O)(=O)N1CCCC1	–	·	–	–	–	–	·
O=[N+]([O-])c1cc(/C=N\Nc2nc(-c3ccccc3)cs2)ccc1O	–	25	32	–	31	–	25
O=C(Nc1cccc(S(=O)(=O)N2CCCCC2)c1)C1=NN(c2ccccc2)C(=O)CC1	–	·	–	–	–	–	·
SMILES	PAFAH1B2 FP inh	Fam108B inh	PAFAH2 inh	PAFAH1B3 inh	pPAFAH FP inh	PME-1 primary	Fam108b confirm	others
CCc1ccc(CNc2ccc(O)cc2)cc1	–	37	–	–	–	38	–
CSC1=NNC(c2ccc(C(C)(C)C)cc2)=NN1	–	–	–	–	–	–	·
O=C(Nc1cc(Sc2ccccn2)cc([N+](=O)[O-])c1)c1cccc(F)c1	–	21	–	–	–	–	–
O=C(N/N=C\c1c(O)ccc2ccccc12)c1ccc(O)cc1	–	23	–	41	26	–	–
O=c1/c(=C\c2cc([N+](=O)[O-])cc([N+](=O)[O-])c2O)sc2nc3ccccc3n12	–	52.0	–	–	25.6	–	39.4
CC1(C)CC(=O)C2=C(C1)NC1=C(C(=O)c3ccccc31)C2c1cc([N+](=O)[O-])ccc1O (stereo unspecified)	–	21	–	–	–	–	–
O=C(Nc1cccc(-c2csc(Nc3ccc(Cl)cc3)n2)c1)c1cccc(C(F)(F)F)c1	–	27	–	–	–	–	–
O=C(OCC(=O)N1CCc2ccccc21)c1ccccc1[N+](=O)[O-]	–	·	–	–	–	–	·
CCOc1ccc(NC(=S)Nc2ccc3nsnc3c2)cc1	33.8	80.0	52.0	53.9	–	51.9	24.9
COc1ccc(OC)c(/C=N/NC(=O)c2cc3c(OC)c(OC)ccc3[nH]2)c1	–	19	–	–	–	31	–
Cc1cc2nc3ccc(N(C)C)cc3nc2cc1N	31	32	46	32	32	40	19
O=C(NCC1CCCN(Cc2ccccc2F)C1)c1cccc(C(F)(F)F)c1 (stereo unspecified)	–	–	–	–	–	–	·
COc1cc(OC)c(NC(=O)C2CCCO2)cc1Cl (stereo unspecified)	–	18	–	–	–	–	–
COc1cc(/C=N/NC(=O)c2ccc(Cn3cc([N+](=O)[O-])cn3)o2)cc(Br)c1O	–	–	–	–	–	–	·
CC(C)c1ccc(NC(=S)N2CCCC(c3ccc(F)cc3)=N2)cc1	–	–	–	–	–	–	·
O=c1[nH]c(-[n+]2ccc3ccccc3c2)c(/C=N/N=C(\[O-])c2ccccc2)s1	–	18.3	–	–	–	–	–
COc1ccc(NC(=S)Nc2ccc3nsnc3c2)cc1	–	29.2	40.5	65.7	–	36.3	39.9	Fam108b inh=55.0
COc1ccc(NC(=O)CSc2nc(C(C)C)nc3c2c(=O)n(C)c(=O)n3C)c(OC)c1	–	–	–	–	–	–	·
Nc1cc(Cl)nc(N/N=C/c2c(O)ccc3ccccc23)n1	–	28	–	–	–	32	–
CCN(CC)S(=O)(=O)c1ccc(N2CC(C(=O)NCCc3c[nH]c4ccccc34)CC2=O)cc1 (stereo unspecified)	–	·	–	–	·	·	·
Nc1c(Br)cc(Br)c2c1C(=O)c1c(cccc1S(=O)(=O)O)C2=O	–	·	–	–	·	·	·
CC1CC(=O)c2c(cc3c(-c4c(O)cc(O)c5c(O)c6c(cc45)OC(C)CC6=O)c(O)cc(O)c3c2O)O1 (stereo unspecified)	53	54	62	76	80	–	66	Fam108b inh=–
CCOc1ccc(CCNC(=O)COC(=O)COc2ccccc2C)cc1OCC	–	–	–	–	–	–	·
O=C(OCC12CC3CC(CC(C3)C1)C2)c1ccc(NCc2cc(O)ccc2O)cc1	–	·	–	–	·	·	·
